Results on 29 molecules are retold here after PubChem BioAssay (Tox21).

Several values for one entry are separate records, joined by “and”; a condition that tells them apart may be missing. Equal values may be shown once. Activity calls are given as the source filed them. Where a call stands in place of a potency, no number is given. Calls follow the shape of the dose curve; as a rule, active = well fitted curve in the direction sought with a large enough effect in the repeat runs; inconclusive = weak or mixed curves; inactive = flat fitted curve, though single readings scatter.
Potency is read from the fitted curve at half-maximal effect; tags tell the direction and shape of the fitted curve or compound fluorescence and quenching.

The test in a line: qHTS assay to test for compound auto fluorescence at 535 nm (green) in HepG2 cell free culture (AID 720686). Particulars: Cell-free medium, green autofluorescence 485/535 nm; series mostly up to 91.3 µM.
As for `O=C1NC(=O)C(c2ccccc2)(c2ccccc2)N1`, the Potency result is “inactive”. As for `O=c1[nH]cnc2c1ncn2[C@H]1CC[C@@H](CO)O1`, the entry is “inactive”; as for `C=C(C)C(=O)OCC(C)O` (centres undefined), “inactive”. As for `CC(C)c1c(C(=O)Nc2ccccc2)c(-c2ccccc2)c(-c2ccc(F)cc2)n1CC[C@@H](O)C[C@@H](O)CC(=O)O`, the entry is “inactive”; as for `O=C(Nc1ncc([N+](=O)[O-])s1)c1cccs1`, “inactive”; as for `CN1[C@@H]2CC(OC(=O)[C@H](CO)c3ccccc3)C[C@H]1[C@@H]1O[C@@H]12` (some centres undefined), “inactive”.

Take `C/C=C/C=C/C(=O)O`: the Potency entry is “inactive”. With `C1=CC2C3C=CC(C3)C2C1` (centres undefined) the entry was “inactive”; with `CCCC[P+](CCCC)(CCCC)CCCC`, “inactive”.

As for `CN1CCC[C@H]1c1cccnc1`, the Potency result is “inactive”. With `C1CCC(C(CC2CCCCN2)C2CCCCC2)CC1` (centres undefined) the entry was “inactive”; with `O=S1(=O)OC(c2ccc(O)cc2)(c2ccc(O)cc2)c2ccccc21`, “inactive”; with `Cc1ccc(S(=O)(=O)O)cc1`, “inactive”. With `CC/C(=C(\c1ccccc1)c1ccc(OCCN(C)C)cc1)c1ccccc1` the entry was “inactive”; with `CCCCCCc1ccc(O)cc1O`, “inactive”; with `O=C1NS(=O)(=O)c2ccccc21`, “inactive”. On to `COc1ccc2cc(S(=O)(=O)N[C@H](CC(=O)N[C@H](Cc3ccc(CN4[C@H](C)CCC[C@@H]4C)cc3)C(=O)N(C)C(C)C)c3ccc4c(c3)OCO4)ccc2c1`, for which the Potency result is “inactive”. For `C=C1CC[C@H](O)C/C1=C\C=C1/CCC[C@]2(C)[C@@H]([C@H](C)CCCC(C)C)CC[C@@H]12`, the Potency result is “inactive”. As for `F[B-](F)(F)F`, the entry is “inactive”; as for `CC(=O)CC(c1ccccc1)c1c(O)c2ccccc2oc1=O` (centres undefined), “inactive”. Turning to `O=CC(=O)c1ccccc1`, the Potency entry is “inactive”. With `CN[C@H]1CC[C@@H](c2ccc(Cl)c(Cl)c2)c2ccccc21` the entry was “inactive”; with `CCN(CC)C(=O)c1cccc(C)c1`, “inactive”. As for `CCCCC(CC)C(=O)O` (centres undefined), the entry is “inactive”; as for `CC(C)NCC(O)c1ccc(O)c(O)c1` (centres undefined), “inactive”.

In the case of `O=C1OC2(c3ccccc31)c1cc(Br)c(O)c(Br)c1Oc1c2cc(Br)c(O)c1Br`, the Potency was 10 µM [fluorescent] (active) and 20 µM [fluorescent] (active). As for `CC(=O)CCC(=O)O`, the entry is “inactive”; as for `COc1ccc(CN(CCN(C)C)c2ccccn2)cc1`, “inactive”.

Regarding `CCN(Cc1c(F)cccc1Cl)c1c([N+](=O)[O-])cc(C(F)(F)F)cc1[N+](=O)[O-]`, the Potency result is “inactive”.
